Source: PubChem BioAssay (EPA / NIEHS)
Inconclusive results are not listed. Calls of active or inactive are those of the source. The calls were made as follows, unless noted: active = hit-call score of the fitted dose curve at least 0.9, where 1 is the maximum; inconclusive = response in the unintended direction; inactive = score below 0.9.

What was measured:
[1] = Tanguay_ZF_120hpf_PE_legacy: (Legacy) Oregon State University Tanguay Lab 120 Hour Post-fertilization zebrafish Assay for Pericardial Edema (AID 2283640);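 as to AC50: potency for increased incidence of pericardial edema versus DMSO baseline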
Outline: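 Scoring was binary, by brightfield microscopy at 120 hpf, and skipped where mortality occurred. Wild-type embryos were kept under sealed, foil-covered static exposure at 28C in 0.64% (vol/vol) DMSO.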

[2] = Tanguay_ZF_120hpf_BRAI_legacy: (Legacy) Oregon State University Tanguay Lab 120 Hour Post-fertilization zebrafish Assay for Brain Malformation (AID 2283641)
Outline: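 Binary brightfield scoring of brain malformation at 120 hpf in Tropical 5D larvae held under static exposure at 28C (0.64% v/v DMSO), non-mortality endpoints skipped if dead. Positive control: 5uM trimethyltin chloride; fit versus DMSO.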

[3] = Tanguay_ZF_120hpf_SOMI_legacy: (Legacy) Oregon State University Tanguay Lab 120 Hour Post-fertilization zebrafish Assay for Somite Malformation (AID 2283647)
Outline: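 Binary somite-defect scoring at 120 hpf, omitted for embryos that died, in wild-type (Tropical 5D) zebrafish with chorion removed by pronase at 4 hpf; static exposure began 6 hpf, single embryos per well, 28C, 0.64% DMSO; fitted positive versus DMSO.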

[4] = Tanguay_ZF_120hpf_PIG_legacy: (Legacy) Oregon State University Tanguay Lab 120 Hour Post-fertilization zebrafish Assay for Pigmentation Malformation (AID 2283650)
Outline: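 Pronase dechorionation at 4 hpf; embryos plated at 6 hpf, one per well; static exposure, sealed and foil-covered, 28C, to 120 hpf; pigmentation read by brightfield, binary; DMSO 0.64% baseline, 5uM trimethyltin chloride positive control.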

[5] = Tanguay_ZF_120hpf_CIRC_legacy: (Legacy) Oregon State University Tanguay Lab 120 Hour Post-fertilization zebrafish Assay for Circulatory Malformation (AID 2283651)
Outline: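 Read-out: presence or absence of circulatory malformation at 120 hpf, scored by brightfield microscopy, fitted in the gain-of-signal direction against DMSO baseline. Wild-type 5D larvae were exposed from 6 hpf after enzymatic chorion removal.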

[6] = Tanguay_ZF_120hpf_SWIM_legacy: (Legacy) Oregon State University Tanguay Lab 120 Hour Post-fertilization zebrafish Assay for Swim Bladder Malformation (AID 2283654);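 also: swim bladder malformation in each larva scored yes or no under brightfield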
Outline: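 Embryos lacking chorions were exposed individually and statically to test chemical from 6 to 120 hpf at 28C, with 0.64% DMSO as vehicle. At 120 hpf, swim bladder malformation was recorded as present or absent by brightfield microscopy.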

[7] = Tanguay_ZF_120hpf_NC_legacy: (Legacy) Oregon State University Tanguay Lab 120 Hour Post-fertilization zebrafish Assay for Notochord and Tail Malformation (AID 2283656)
Outline: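 Dechorionated Tropical 5D wild-type zebrafish embryos, one per well from 6 hpf, statically exposed to 120 hpf at 28C in 0.64% DMSO final. Notochord distortion scored present/absent by brightfield; dead embryos excluded.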

[8] = system: Thyroperoxidase (TPO), gene 54314; experiment: CCTE_Simmons_AUR_rTPO: CCTE's Amplex UltraRed Assay for Thyroperoxidase (TPO) Inhibition, Simmons Lab (AID 2283662);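 also: potency for loss of signal meaning inhibition of peroxidase activity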
Outline: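 Endpoint is decreased Amplex UltraRed fluorescence after a 30-min, 37C reaction of rat thyroid microsomes with 300 uM H2O2. Eight test concentrations (5 nM–87.5 uM final) in 0.5% DMSO, three biological replicates each.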

[9] = CCTE_Simmons_CellTiterGLO_HEK293T: Viability Assessment in CCTE's Assays for Thyroperoxidase (TPO) Inhibition, Simmons Lab (AID 2283665);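 as to AC50: cells exposed to compound for 24 h before readout; actives reduce ATP signal below DMSO vehicle meaning cytotoxicity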
Outline: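 HEK293T, 10 000 cells/well, DMEM + 1% FBS; 8-pt titration 5 nM–87.5 uM [final], 0.5% DMSO; 24 hr, 37C, 5% CO2; CellTiter-Glo luminescence; n=3 biological replicates.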

[10] = CCTE_Padilla_ZF_144hpf_TERATOSCORE: (Legacy) CCTE's 144 Hour Post-fertilization zebrafish Assay Teratoscore, Padilla Lab (AID 2283679; active = hit-call score of the fitted dose curve at least 0.9, where 1 is the maximum; inactive = score below 0.9;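 also: zebrafish embryos with chorions exposed by immersion from 6-8 hpf to 5 dpf with daily renewal; teratogenicity score from eye scoring of death hatching and malformations at 144 hpf; higher score means more developmental defects relative to DMSO baseline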)
Outline: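 Larvae scored by eye at 144 hpf for death, hatching and malformations after a day in clean Hanks'. Before that, daily-renewed exposure at 80 uM (0.4% DMSO, 26C) from roughly 6-8 hpf through 5 dpf, 4 embryos per chemical.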

[11] = Tanguay_ZF_120hpf_CFIN_legacy: (Legacy) Oregon State University Tanguay Lab 120 Hour Post-fertilization zebrafish Assay for Caudal Fin Malformation (AID 2283649)
Outline: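 Binary brightfield scoring of caudal fin defects at 120 hpf after static, light-shielded exposure at 28C from 6 hpf. Tropical 5D embryos, chorion removed with pronase at 4 hpf, final DMSO 0.64%.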

[12] = read-out: kallikrein-3 (KLK3), KLK3 (gene 354); experiment: LTEA_HepaRG_KLK3: Life Technologies and Expression Analysis (LTEA) Assay for kallikrein-3 (KLK3) using HepaRG (AID 2283652; active = hit-call score of the fitted dose curve at least 0.9, where 1 is the maximum; inactive = score below 0.9); details: mRNA level, 48 h; actives raise or lower the signal
Outline: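 Differentiated human HepaRG cells in serum-free induction medium exposed 48 h in duplicate, eight-point half-log series from 100 uM in 0.5% DMSO. KLK3 mRNA by qRT-PCR, normalised to ACTB, GAPDH, POLR2A; bidirectional fit versus DMSO.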

[13] = read-out: solute carrier (SLC22A6), SLC22A6 (gene 9356); experiment: LTEA_HepaRG_SLC22A6: Life Technologies and Expression Analysis (LTEA) Assay for solute carrier (SLC22A6) using HepaRG (AID 2283653; active = hit-call score of the fitted dose curve at least 0.9, where 1 is the maximum; inactive = score below 0.9); details: mRNA level, 48 h; actives raise or lower the signal
Outline: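 SLC22A6 transcript was measured by TaqMan qRT-PCR, normalized to three housekeeping genes, after 48 h duplicate exposure of HepaRG cells (100 uM top, half-log steps, 0.5% DMSO); bidirectional fit against vehicle.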

[14] = Tanguay_ZF_120hpf_TRUN_legacy: (Legacy) Oregon State University Tanguay Lab 120 Hour Post-fertilization zebrafish Assay for Truncated Body (AID 2283655)
Outline: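 Binary presence/absence of truncated body is recorded at 120 hpf by brightfield, with non-mortality endpoints skipped after death. Exposure is static from 6 hpf in sealed dark plates at 28C, using dechorionated wild-type zebrafish, 0.64% DMSO.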

[15] = read-out: solute carrier (SLC10A1), SLC10A1 (gene 6554); experiment: LTEA_HepaRG_SLC10A1: Life Technologies and Expression Analysis (LTEA) Assay for solute carrier (SLC10A1) using HepaRG (AID 2283657; active = hit-call score of the fitted dose curve at least 0.9, where 1 is the maximum; inactive = score below 0.9); details: mRNA level, 48 h; actives raise or lower the signal
Outline: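 Transcript levels were measured by qRT-PCR after human HepaRG cells received test chemical for 48 hours, up to 100 uM in half-log dilutions. Values come from bidirectional concentration-response fitting relative to 0.5% DMSO vehicle.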

[16] = read-out: matrix metalloproteinase-1 (MMP1), MMP1 (gene 4312); experiment: LTEA_HepaRG_MMP1: Life Technologies and Expression Analysis (LTEA) Assay for matrix metalloproteinase-1 (MMP1) using HepaRG (AID 2283658; active = hit-call score of the fitted dose curve at least 0.9, where 1 is the maximum; inactive = score below 0.9); details: mRNA level, 48 h; actives raise or lower the signal
Outline: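 qRT-PCR (TaqMan, Fluidigm arrays) of MMP1 transcript, normalized against three housekeeping genes and fitted in both directions relative to 0.5% DMSO vehicle. Human HepaRG cultures received duplicate 48 h exposures across 8 points, highest 100 uM with half-log steps.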

[17] = read-out: Cytochrome P450 (CYP24A1_1), CYP24A1 (gene 1591); experiment: LTEA_HepaRG_CYP24A1_1: Life Technologies and Expression Analysis (LTEA) Assay for Cytochrome P450 (CYP24A1_1) using HepaRG (AID 2283671; active = hit-call score of the fitted dose curve at least 0.9, where 1 is the maximum; inactive = score below 0.9); details: mRNA level, 48 h; actives raise or lower the signal
Outline: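 In this test, gene induction or suppression of CYP24A1 in human HepaRG liver cells is measured by qRT-PCR after 48 h chemical treatment (eight concentrations, maximum 100 uM). Values are fitted bidirectionally relative to DMSO.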

[18] = Tanguay_ZF_120hpf_TR_legacy: (Legacy) Oregon State University Tanguay Lab 120 Hour Post-fertilization zebrafish Assay for Touch Response (AID 2283667)
Outline: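 5D WT embryos; static exposure to 120 hpf, 28C, sealed/dark; DMSO 0.64% v/v final. TR scored present/absent; dead embryos excluded. Pos ctrl 5uM trimethyltin chloride.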

[19] = Tanguay_ZF_120hpf_PFIN_legacy: (Legacy) Oregon State University Tanguay Lab 120 Hour Post-fertilization zebrafish Assay for Pectoral Fin Malformation (AID 2283648);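 also: each larva judged yes or no for fin defect by brightfield with dead larvae skipped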
Outline: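 5D WT zebrafish; pronase dechorionation 4 hpf; 1 embryo/well at 6 hpf; static exposure to 120 hpf, 28C, sealed, foil-covered; final DMSO 0.64% v/v; 5 uM trimethyltin chloride positive control; fin defect scored yes/no.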

[20] = STM_H9_OrnithineISnorm_perc: Stemina devTOX quickPredict H9 human embryonic stem cell (hESC)-based Assay for Ornithine (ORN) Metabolite Biomarker, Normalized (AID 2283712; active = hit-call score of the fitted dose curve at least 0.9, where 1 is the maximum; inactive = score below 0.9;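 also: ornithine released into spent medium during last day measured by mass spectrometry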)
Outline: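 H9 human embryonic stem cells kept pluripotent receive test chemical over 72 h, refreshed daily by media exchange. Media from the closing 24 h is deproteinized and analysed by UPLC-HRMS on an amide column; ornithine signal is scaled to labelled standard and vehicle.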

Measured: AC50

CC(C)(C)c1cccc(C(C)(C)C)c1O
active: [8] 2.68 µM | [9] 10.2 µM | [10] 97.8 µM
inactive: [1] | [2] | [3] | [4] | [5] | [6] | [7]

ClC1=C(Cl)C(Cl)(Cl)C(Cl)=C1Cl
active: [10] 4.87 µM
inactive: [1] | [2] | [3] | [11] | [4] | [12] | [13] | [14] | [7] | [15] | [16] | [17]

CC#C[C@]1(O)CC[C@H]2[C@@H]3CCC4=CC(=O)CCC4=C3[C@@H](c3ccc(N(C)C)cc3)C[C@@]21C
inactive: [3] | [11] | [4] | [5] | [6] | [7]
active: [1] 73.3 µM | [8] 4.74 µM | [9] 17.7 µM | [18] 11.7 µM | [10] 14.5 µM

Oc1cccc(O)c1
inactive: [1] | [2] | [3] | [4] | [5] | [6] | [7] | [9]
active: [8] 0.0137 µM

CN(C)C=O
inactive: [2] | [3] | [19] | [11] | [4] | [5] | [6] | [14] | [18] | [20]

COc1ccc([N+](=O)[O-])cc1N
inactive: [1] | [3] | [19] | [11] | [5] | [6] | [14] | [9] | [18] | [20]
active: [8] 3.52 µM

c1ccc2c(c1)Cc1ccccc1-2
inactive: [1] | [2] | [3] | [11] | [4] | [6] | [7] | [18]

COCC(C)OCC(C)O (stereo not given)
inactive: [1] | [2] | [3] | [19] | [5] | [6] | [7] | [18]
